Data reported in PubChem BioAssay AID624305 (National Center for Advancing Translational Sciences (NCATS), 2012).
Inconclusive results are not listed. Entries that show only a call come without a potency. A number with no mark means an inactive call. Active and inactive are the calls of the source. Calls follow the shape of the dose curve; as a rule, active = well fitted activation curve with a large enough effect; inconclusive = small, poorly fitted or top-dose-only effect; inactive = no such curve, though single readings can be large or run the other way.

Experiment: qHTS assay for re-activators of p53 using a Luc reporter: Hit Validation; also: nearly all actives have a fitted effect of over 75% in size
Settings: p53-responsive luciferase reporter cells, luminescence; series mostly up to 46.1 µM
Source text: The p53 tumor suppressor plays a key role in suppression of tumorigenesis and in human carcinogenesis. It is frequently found inactivated in human cancers, mainly by point mutation. These point mutations are found in a wide variety of human cancers and a majority of them affect the DNA binding domain of the protein. The point mutations either alter native p53 conformation or abolish DNA contact. Additionally, cancer cells with p53 mutations are more resistant to chemo-radiation therapies.
In order to find activators to reactivate this important protein, a cell-based screen for p53-dependent luciferase-reporter expression was developed. A p53-null H1299 lung cancer cell line was stably co-transfected with a temperature sensitive p53 mutant, p53-A138V, and a p53-responsive BP100-luciferase reporter. This cell model has previously been characterized in a gene chip profiling experiment for p53 activation. By lowering the culture temperature from 37 deg C (mutant p53 conformation) to 32 deg C (w.t. p53 conformation), a 30-60 fold increase in activation of luciferase activity is observed. At assay temperate, 37 deg C, basal reporter expression is very low and after the addition of detection reagent, a luminescent read-out is carried out. This is the hit validation assay, confirming the hits identified from the primary screen.
NIH Chemical Genomics Center [NCGC]
NIH Molecular Libraries Probe Production Centers Network [MLPCN]
Assay Provider (PI): Yi Sung, University of Michigan at Ann Arbor
5ul of 1000 cells per well are dispensed in all wells except column 4, into white solid-bottom TC-treated Kalypsys plates. The cells are kept in Opti-MEM and supplemented with 10% FBS and dispensed using a Multidrop (Thermo). Then using the Kalypsys pin-tool, 23nl of compounds are pinned. The compounds are starting concentration at 10mM, with 1:5 dilution, 4 points, and the control compound nocodazole is pinned in column 1 at 25mM, 1:3 dilution, in duplicate, 25mM nocodazole is pinned in column 2. Please note, all concentrations are working concentrations. 5ul of 1pM purified luciferase enzyme is dispensed using the Kalypsys dispenser in column 4. Plates are incubated for 24 hrs at 37 deg C, 5% CO2, and 95% humidity. Then 4ul of the detection reagent Amplite (ABD Bioquest) is added using the Kalypsys dispenser. Plates are incubated for 10 min at ambient room temperature and are then read on the ViewLux (Perkin Elmer) using a clear filter for a luminescent read-out.
Potency is read from the fitted curve at half-maximal effect.

Question: Which Potency does the source give for `O=C(N/N=C/c1c(O)n(C2CC2)c(=S)[nH]c1=O)c1ccccc1` here?
Answer: inactive

Question: Which Potency does the source give for `Cc1cc(N2C(=O)C3CCCN3C2c2sccc2C)no1` (stereo unspecified) here?
Answer: inactive

Question: Which Potency does the source give for `O=C(c1cc2c(s1)CCCC2)N1CCC2(CC1)OCCO2` here?
Answer: inactive

Question: Which Potency does the source give for `COC(=O)C1=C(c2ccc(F)cc2OCc2ccccc2)C[C@@H]2CC[C@H]1N2C(=O)NCCOc1ccc(OC)cc1` here?
Answer: inactive

Question: With `Nc1c(C(=O)NCc2ccco2)c2nc3ccccc3nc2n1Cc1ccc(F)cc1` as the compound, how does the Potency read?
Answer: inactive

Question: With `COC(=O)C1=C(c2cccc(C#N)c2)C[C@@H]2CC[C@H]1N2C(=O)NC1CC1` as the compound, how does the Potency read?
Answer: inactive

Question: Which Potency does the source give for `COc1ccc(CN2CCNCC2)cc1` here?
Answer: inactive

Question: With `COc1ccc(NC(=O)C2C3CCC(O3)C2C(=O)O)c(OC)c1` (stereo unspecified) as the compound, how does the Potency read?
Answer: inactive

Question: Which activation does the source give for `O=C(N/N=C/c1c(O)n(Cc2ccccc2)c(=O)[nH]c1=O)c1ccccc1` here?
Answer: -38.5% [at 9.22 µM]

Question: With `N=C1c2ccccc2CN1CC(=O)c1ccccc1` as the compound, how does the Potency read?
Answer: 20.6 µM (active)

Question: Which Potency does the source give for `Nc1ccccc1N=Cc1c(O)n(CCC2=CCCCC2)c(=O)[nH]c1=O` here?
Answer: inactive
